From PubChem BioAssay (NCI) come the findings set out here.

The structures appear in SMILES notation. About 83,000 compounds went through this panel and 20% of them were active in at least one assay; those are over-represented in the sample as a whole.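 Each cell line was grown in a 96-well plate and treated with one concentration of compound for 48 hours. Values below 10 were considered active.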 Values without a mark were called inactive. Calls of active or inactive are those of the source.

This experiment has as its system HL-60(TB) leukemia. Description: NCI-60 one-dose screen, 48 h (100 = growth as untreated, 0 = no growth, -100 = all killed). The note with it: 10 µM unless noted.
With `COc1ccc2c(c1)N(Cc1ccc(Cl)cc1)CCC2N1CCCC1=O` (stereo not given), the growth was 53.9%.

As for `C[C@@H]1CC[C@@H]2[C@@H]1[C@H](OC(=O)/C=C/c1ccccc1)[C@]1(CCCOCCOCCOCCOC(=O)CCCC[C@@H]3SC[C@@H]4NC(=O)N[C@@H]43)C[C@@H](OC(=O)CO)[C@@]2(C)O1`, the growth was 98.1%.

Regarding `Cc1ccsc1C(=O)CC(=O)C(F)(F)C(F)(F)C(F)(F)F`, the growth was 107%.

For the molecule `O=C(/C=C/c1ccco1)Nc1ncc(Cc2cc(Cl)ccc2Cl)s1`, the growth is -50% (active).

Regarding `O=C1C=C[C@]2(C[C@@H](c3cccc(C(F)(F)F)c3)O[C@@H](c3cccc(C(F)(F)F)c3)O2)O1`, the growth is 8.74% (active).

Turning to `O=C(c1ccccc1)N1N=C(c2ccc(-n3ccc(C(F)(F)F)n3)cc2)CC1c1ccc[nH]1` (stereo not given), the growth was 93.3%.

Turning to `CCSc1ccc([C@@H]2[C@@H](N)C(=O)N2c2cc(OC)c(OC)c(OC)c2)cc1`, the growth is -40.5% (active).

In the case of `O=c1c(CNc2ccc(S(=O)(=O)Nc3ncccn3)cc2)coc2ccccc12`, the growth was 93.2%.

As to `CCCCCCCCCCCCCCCCCC1=NCCN1CS(=O)(=O)O`, the growth was 24.2%.

As for `CCCCCCCCC(C)C(=O)N1CCCC1C(=O)N1C(CC(=O)CC)CC(C)CC1C(=O)NC(C)C(=O)NC(C)(C)C(=O)NC(C)(C)C(=O)NC(C(=O)NC(C)C(=O)NC(C)(C)C(=O)NC(C)(C)C(=O)NC(C)CN(C)CCO)C(C)CC` (stereo not given), the growth was -51.8% (active).

On to `O=C(NC(Cc1nnc2n(Cc3ccccc3)c(=O)c3c4c(sc3n12)CCCC4)c1ccc(Cl)cc1)c1ccccc1` (stereo not given), for which the growth is 78.5%.

As to `Cc1cccc(/C=N/Nc2cc(C)c3cccc(C)c3n2)n1`, the growth was 83.1%.

For `C/C(=C/CCC(C)[C@@H]1CC[C@]2(C)C3=C(CC[C@@]12C)[C@@]1(C)CCC(=O)C(C)(C)[C@@H]1CC3)C(=O)O` (stereo not given in full), the growth was -58.8% (active).

Turning to `COc1ccc(OC2=CC(=O)c3ccc(C)nc3C2=O)cc1`, the growth was 52.1%.

For `NC(=O)c1ccccc1OCC(O)CO` (stereo not given), the growth is 108%.

With `Cc1ccc2c(NCCCN(C)C)c3c(C)nn(C)c3nc2c1`, the growth is 32.4%.

Take `O=C(CSc1nc2ccccc2[nH]1)Nc1cccc(Cl)c1`: the growth is 102%.

`O=C1/C(=C/c2ccc([N+](=O)[O-])cc2)COc2ccc(O)c(O)c21`: the growth was -14.6% (active).

With `CCN(CC)CCn1c(=O)c2cc(OC)c(OC)cc2c2ccc3cc4c(cc3c21)OCO4`, the growth was 3.79% (active).

Regarding `NC(C(=O)O)c1ccc([N+](=O)[O-])cc1` (stereo not given), the growth was 95.8%.

As for `Cc1ccc(S(=O)(=O)N2CCCC2CO)cc1` (stereo not given), the growth was 97.7%.

Consider `O=C(N/N=C/c1cc(Cl)ccc1O)c1ccccc1Nc1ccnc(C(F)(F)F)c1`, for which the growth is 39.3%.

Regarding `CC(C)(C)C1CCC(=NO)CC1` (stereo not given), the growth was 110%.

As for `CN(C)C(=O)c1cc2cnc(Nc3ccc(-c4csc5c(=O)cc(N6CCNCC6)oc45)cc3)nc2n1C1CCCC1`, the growth was -21% (active).

`Nc1nc(-c2ccc(Cl)cc2)cc(-c2cc3ccccc3oc2=O)n1`: the growth was 125%.

As to `Cc1nc(O)cc(=O)[nH]1`, the growth was 97%.

Regarding `CCC1(/C=N/NC(N)=S)NC(=O)NC1=O` (stereo not given), the growth is 111%.

With `COc1cc(Cl)c(C)cc1NC(=O)c1cc2ccccc2cc1O`, the growth is 9.27% (active).

For `C(#Cc1ccccc1C#Cc1ccccn1)c1ccc(OCCCCCCOc2ccc(C#Cc3ccccc3C#Cc3ccccn3)cc2)cc1`, the growth was 14.3%.

Turning to `N=C1c2nc3n(c2C(=O)c2nc4n(c21)CCCC4)CCCC3`, the growth is 96.3%.

As to `Cc1cnc(Nc2ccc(OCCN3CCCC3)cc2)nc1NCc1ccco1`, the growth was 81.2%.

Regarding `CSc1nnc(C2=CC(=O)c3ccccc3C2=O)n1-c1ccccc1`, the growth was 4.64% (active).

Consider `CCCOc1cc2ccccc2cc1C(=O)Nc1nc(N)c2c(ccc3nccc32)[nH]1`, for which the growth is -56.3% (active).

Regarding `Nc1nc(Cl)c2c(C(F)(F)F)cn(CC3CCNCC3)c2n1`, the growth is 25.5%.

Consider `Cc1cccc(/C=C/c2c(C(=O)/C=C/c3ccccc3)c(C)nc3ccccc23)c1`, for which the growth is -15.8% (active).

For `C=CC(=O)N1CCC(Oc2cc3c(Nc4ccc(Cl)c(Cl)c4F)ncnc3cc2OC)CC1`, the growth is 24.7%.

For the molecule `CCN1CCN(c2nc(C)cc(N(CCCNc3ccnc4cc(Cl)ccc34)Cc3ccc4c(c3)OCO4)n2)CC1`, the growth was -60.4% (active).

With `Cc1ccc(S(=O)(=O)N(CC[C@@H]2C[C@H]2c2cc3ccccc3o2)C(=O)NC2CCCCC2)cc1`, the growth is 105%.

As to `COc1ccc(-c2[nH]c3ccc(OC)cc3c2C=C(C#N)C#N)cc1`, the growth is -43.1% (active).

On to `CC(C)OC(=O)NNC(=O)c1ccncc1`, for which the growth was 85.2%.
